Source: PubChem
GLD-1 RNA inh – GLD-1/TGE RNA complex disruptors, primary screen, biochemical, fluorescence polarization | Female germline-specific tumor suppressor gld-1 (Caenorhabditis elegans), Q17339 | purified GLD-1 + fluorescein TGE RNA | inhibition, % at 5.96 µM | 320,000 tested, 0.44% active;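 active = percent inhibition above a per-plate cutoff, the plate mean of test compounds plus 3 SD, cut at about 30% in these data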
Keap1-Nrf2 PPI – Keap1-Nrf2 protein-protein interaction inhibitors, primary screen, biochemical, fluorescence polarization, single point | Kelch-like ECH-associated protein 1 (Homo sapiens), Q14145 | Keap1 Kelch-Nrf2 peptide fluorescence polarization, 1536-well | inhibition, % at 9.4 µM | 340,000 tested, 0.15% active | AID 504523, 2011; in the data active = inhibition above about 12%; inconclusive = no clear call, values can overlap the other calls; inactive = below about 7.3%;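 note: human Keap1 Kelch domain with fluorescein labeled Nrf2 9mer peptide probe; higher means more block of Keap1 binding to Nrf2 peptide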
eLon inh – inhibitors of E. coli Lon protease, primary screen, biochemical, fluorescence polarization | P0A9M0 | purified E. coli Lon protease | inhibition, % at 7.94 µM | 360,000 tested, 0.42% active; in the data active = inhibition above about 13%, passing the limit was not always enough
Bcl-xL primary – inhibitors of human Bcl-xL, primary screen, biochemical, fluorescence polarization, HTS | GST-Bcl-xL / FITC-Bim BH3 peptide fluorescence polarization | 320,000 tested, 0.7% active | Bcl-2-like protein 1 (Homo sapiens), Q07817 | inhibition, % at 10.9 µM;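 active = inhibition above the mean of all tested compounds plus 3 SD, cutoff set per campaign, cut at about 30% in these data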;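 note: inhibitors lower millipolarization by displacing the labeled peptide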
Target sequence (Q07817 whole entry, looked up): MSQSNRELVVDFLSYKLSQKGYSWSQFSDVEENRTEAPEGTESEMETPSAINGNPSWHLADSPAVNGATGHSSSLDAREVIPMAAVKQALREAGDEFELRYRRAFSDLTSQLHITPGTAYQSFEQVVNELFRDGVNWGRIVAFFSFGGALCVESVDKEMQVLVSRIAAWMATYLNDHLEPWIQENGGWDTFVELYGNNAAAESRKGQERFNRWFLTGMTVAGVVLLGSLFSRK
LANA DNA inh – inhibitors of KSHV C-LANA binding to DNA, primary screen, biochemical, fluorescence polarization, FAM-LBS DNA, MBP-C-LANA, single point; inhibition, % at 9 µM; 340,000 tested, 0.078% active; Kaposi's sarcoma herpesvirus LANA C-terminal domain (residues 932-1162) DNA binding; AID 504423, 2011;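 active = highest replicate inhibition at or above 60% at 9 µM, even if other replicates fall short; inactive = all replicates below 60% inhibition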
MEX-5 binding – MEX-5 zinc finger RNA-binding disruptors – biochemical, C. elegans, fluorescence polarization, MLPCN library, primary screen | Zinc finger protein mex-5 (Caenorhabditis elegans), Q9XUB2 | MEX-5/FITC-TCR2 RNA binding; stronger effect = lower value | activity score (negative = inhibition of binding), % at 10 µM | 300,000 tested, 0.38% active | AID 1832, 2009;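 active = inhibition past about -25% in most replicates, and total fluorescence under double the plate's negative control median, limit read from the data; inconclusive = replicates evenly split on the limit, or fluorescence at least double controls; inactive = too little inhibition in most replicates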
Target sequence (Q9XUB2 whole entry, looked up): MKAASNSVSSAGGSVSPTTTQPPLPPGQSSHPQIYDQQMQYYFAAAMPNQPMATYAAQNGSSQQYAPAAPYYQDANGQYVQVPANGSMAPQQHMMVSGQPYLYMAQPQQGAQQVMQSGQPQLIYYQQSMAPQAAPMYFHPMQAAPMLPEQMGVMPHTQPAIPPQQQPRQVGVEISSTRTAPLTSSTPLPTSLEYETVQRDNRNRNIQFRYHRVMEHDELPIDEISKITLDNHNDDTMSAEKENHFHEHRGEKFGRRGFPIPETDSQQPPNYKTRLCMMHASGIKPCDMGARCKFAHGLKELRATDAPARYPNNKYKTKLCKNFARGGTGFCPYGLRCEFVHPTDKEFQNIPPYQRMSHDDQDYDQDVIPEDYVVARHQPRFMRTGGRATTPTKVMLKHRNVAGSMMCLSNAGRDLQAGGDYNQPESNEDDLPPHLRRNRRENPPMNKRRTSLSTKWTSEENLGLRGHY
Large screens that a line does not name were inactive. Compounds with a hit are over-represented: about 1.2% of the library has one in this group of screens.

C=CCn1c(=N)n(CC(O)c2ccco2)c2ccccc21 (stereo not given)	Bcl-xL primary 34
Cc1occc1C(=O)N/N=C/C1=C(N2CCOCC2)C(=C\c2ccc(Cl)cc2Cl)/CC1	MEX-5 binding -54
CC(=Nc1ccccc1)c1sc2ccccc2c1O	none
O=C1CC(c2ccc(Cl)cc2)CC(O)=C1C=NCCO (stereo not given)	none
CN(C=[N+](C)C)c1cccc2c1C(=O)c1ccccc1C2=O	Bcl-xL primary 35, MEX-5 binding -28
CCOC(=O)Nc1ccc2c(c1)C(=NNC(=S)NC)c1ccccc1-2	none (no result: GLD-1 RNA inh, Keap1-Nrf2 PPI, Bcl-xL primary, LANA DNA inh, MEX-5 binding)
Nc1c(/C=C2/C=CC(=O)C(O)=C2)c(=O)nc2sc(CC(=O)N3CCCCC3)nn12	LANA DNA inh 108, MEX-5 binding inconclusive
OC(c1ccc(F)c(F)c1)c1nc(-c2ccc(Cl)cc2)cs1 (stereo not given)	none (no result: GLD-1 RNA inh, Keap1-Nrf2 PPI, Bcl-xL primary, LANA DNA inh, MEX-5 binding)
CCOc1cc(C(c2c(C)[nH][nH]c2=O)c2c(C)[nH][nH]c2=O)cc([N+](=O)[O-])c1O	MEX-5 binding -68
CCCCC1=CC2=C(c3ccco3)C(=O)C(C)(OC(=O)c3ccc(OC)cc3)C(=O)C2=CN1Cc1ccco1 (stereo not given)	none
CC(=O)NC(C)(c1ccccc1)c1nc(-c2cccc(C(F)(F)F)c2)cs1 (stereo not given)	none (no result: GLD-1 RNA inh, Keap1-Nrf2 PPI, Bcl-xL primary, LANA DNA inh, MEX-5 binding)
O=C(CSc1nnc(Cc2cc(=O)[nH]c(=O)[nH]2)n1-c1ccc(F)cc1)N1CCCCC1	eLon inh 14
Oc1ccc(-c2nc(-c3ccc(O)c(O)c3)cs2)cc1	MEX-5 binding -68
CCOC(=O)C1=C(O)/C(=C/c2cn(CC(=O)N3CCCC3)c3ccccc23)SC1=Nc1ccccc1	MEX-5 binding -47 (no result: GLD-1 RNA inh, Bcl-xL primary)
CC(=O)Nc1nc2n(n1)C(c1ccc(F)cc1)C=C(c1ccccc1)N2 (stereo not given)	GLD-1 RNA inh 37.0, Bcl-xL primary 52.1
CC(C)(C)NC(=O)NC(=O)CN1CCCc2ccccc21	Bcl-xL primary 76.9 (no result: MEX-5 binding)
O=C(NC1CCCCC1)c1cccc2c1C(=O)c1ccc(N3CCCC3)cc1S2(=O)=O	GLD-1 RNA inh 32 (no result: Bcl-xL primary, MEX-5 binding)
C=CCN1C(=O)c2cccc3c(Br)ccc(c23)C1=O	none
CCCCn1c(SCC(=O)Nc2ccc(NC(C)=O)cc2)nc2ccccc2c1=O	GLD-1 RNA inh 74
CC(C)NC(=O)NC(=O)CN1c2cccc3cccc(c23)S1(=O)=O	none
COc1ccc(S(=O)(=O)n2nc(-c3ccc(Cl)cc3)cc2N)cc1	none
COc1cccc(N/C=C/C(=O)c2ccc(C)cc2)c1	none
COc1cccc(C2c3c(oc4ccccc4c3=O)C(=O)N2Cc2ccco2)c1 (stereo not given)	MEX-5 binding -48
CCOC(=O)C1=C(O)/C(=C\c2cccc(OC)c2)N=C1C	none
COCCN(C(=O)COC(=O)c1cc2c(s1)CCC2)c1c(N)n(Cc2ccccc2)c(=O)[nH]c1=O	Bcl-xL primary 32
O=C(CN1CCN(C(=O)C2CCN(C(=O)/C=C/c3ccccc3)CC2)CC1)Nc1ccccc1Cl	none (no result: GLD-1 RNA inh, Bcl-xL primary, MEX-5 binding)
CC(C)(C)c1ccc(C(=O)Nc2cccc3c(=O)[nH][nH]c(=O)c23)cc1	GLD-1 RNA inh 46
COc1ccccc1N1CCN(S(=O)(=O)CCNC(=O)C2CC(=O)N(c3ccccc3)C2)CC1 (stereo not given)	none
N#CC(C(=O)NC1CCCCC1)c1nc2ccccc2nc1N1CCN(c2ccc(F)cc2)CC1 (stereo not given)	MEX-5 binding -76 (no result: GLD-1 RNA inh, Keap1-Nrf2 PPI, eLon inh, Bcl-xL primary, LANA DNA inh)
O=C(CN1CCCc2ccccc21)NCc1ccc2c(c1)OCO2	Bcl-xL primary 47.5
O=C(NCCOC(=O)c1ccccc1)c1ccccc1	none (no result: MEX-5 binding)
COc1cc([C@@H]2[C@H]3CN(C)CC=C3C(C#N)=C(N)C2(C#N)C#N)cc2c1OCO2	Bcl-xL primary 54 (no result: MEX-5 binding)
Oc1[nH]c2ccc(Br)cc2c1N=Nc1ccc(F)cc1	GLD-1 RNA inh 107, Bcl-xL primary 183, MEX-5 binding inconclusive
O=C(COC(=O)CNC(=O)C1CCCCC1)NCc1ccc(Cl)cc1	none (no result: Bcl-xL primary, MEX-5 binding)
C=CCN(c1ccc(Br)cc1C(=O)OC)S(C)(=O)=O	Bcl-xL primary 47 (no result: MEX-5 binding)
Cc1ccc(NC(=O)C(C)OC(=O)Cn2[nH]c(=O)c3ccccc3c2=O)cc1 (stereo not given)	none
Nc1nc(-c2ccco2)c(-c2ccco2)s1	none
CCOC(=O)c1c(C)[nH]c(C(=O)COC(=O)c2ccc([N+](=O)[O-])o2)c1C	none (no result: Bcl-xL primary, MEX-5 binding)
CC(=O)OC1COC(OC(C)=O)CO1 (stereo not given)	none (no result: GLD-1 RNA inh, Bcl-xL primary, MEX-5 binding)
CC1=Nc2ccc(C)cc2/C1=C/c1c(N)n2nc(CC(=O)N3CCOCC3)sc2nc1=O	MEX-5 binding -52
C=CC[C@H](CC(=O)N(CCO)Cc1ccccc1)C(=O)N[C@@H](C)COC(=O)[C@H](CC=C)CC(=O)OC(C)(C)C	none (no result: Bcl-xL primary, MEX-5 binding)
COc1ccc(CC(=O)OCC(=O)Nc2c(C)n(C)n(-c3ccccc3)c2=O)cc1OC	none (no result: MEX-5 binding)
COc1ccc(-c2ccccc2)cc1NC(=O)C1(C)CCN1C(=O)C(C)C (stereo not given)	none (no result: GLD-1 RNA inh, Keap1-Nrf2 PPI, Bcl-xL primary, LANA DNA inh, MEX-5 binding)
COc1cc(C(c2c(C)[nH][nH]c2=O)c2c(C)[nH][nH]c2=O)cc([N+](=O)[O-])c1O	MEX-5 binding -81
Cc1cc(C)c[n+](-c2nc3ccccc3nc2[N-]S(=O)(=O)c2ccc(Br)s2)c1	Bcl-xL primary 62
Cc1ccc2nc3sc(C(=O)N4CCOCC4)c(N)c3cc2c1	MEX-5 binding -44
CN(C)c1ccc(N/C=C/C(=O)c2ccccc2)cc1	none (no result: MEX-5 binding)
CCc1nnc(SCC(=O)N2CCc3ccccc32)n1CC	none
Cc1ccc(-n2[nH]c(C)c(C=Nc3ccc4[nH]c(=O)[nH]c4c3)c2=O)cc1C	Bcl-xL primary 60
O=C(c1ccco1)N1CCN(c2nc3ccccc3n3nnnc23)CC1	Bcl-xL primary 41.3
NS(=O)(=O)c1ccc(Nc2nc(-c3ccc(O)cc3O)cs2)cc1	MEX-5 binding -45
